In PubChem BioAssay (Tox21):
Records with an inconclusive call do not appear. Active and inactive are the calls of the source. Unless noted, calls come from the whole dose curve; as a rule, active = well fitted curve in the direction sought with a large enough effect in the repeat runs; inconclusive = weak or mixed curves; inactive = no such curve, though single readings can be large; an effect the other way counts as inactive or inconclusive.

Columns and labels:
[1] = A CellTox Green Cytotoxicity Assay to monitor cytotoxicity in HEK293 cells - 16 hour (AID 1224888); settings: CellTox Green fluorescence; series mostly up to 76.8 µM; note: nearly all actives have a fitted effect of over 35% in size
Outline: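 Real-time, in one plate: 600 HEK293 cells/well with dead-cell DNA dye, pinned compound after 5 h, 37 C incubation over 40 h; viable cells give no appreciable fluorescence.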

[2] = qHTS RealTime-Glo MT Cell Viability Assay in HepG2 cells - 0 hour (AID 1224889); settings: RealTime-Glo luminescence; series mostly up to 76.8 µM; note: nearly all actives have a fitted effect of over 50% in size
Outline: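 HepG2 suspension premixed with RealTime-Glo reagents is plated at 600 cells per well and left 5 h at 37 C/5% CO2. Compounds in DMSO then go in, and bioluminescence reflecting viable cell number is recorded over 40 h.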

[3] = A CellTox Green Cytotoxicity Assay to monitor cytotoxicity in HepG2 cells - 8 hour (AID 1224890); settings: CellTox Green fluorescence; series mostly up to 76.8 µM; note: nearly all actives have a fitted effect of over 45% in size
Outline: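 Cytotoxicity was tracked as dead-cell DNA fluorescence in HepG2 cells treated with test compounds at 37 C; each time-point value comes from one kinetic series spanning 0, 8, 16, 24, 32 and 40 h.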

[4] = qHTS assay to identify small molecule antagonists of the estrogen receptor alpha (ER-alpha) signaling pathway using the BG1 cell line in the presence of 0.1 nM 17-beta-estradiol - cell viability counter screen (AID 1259241); settings: VM7Luc4E2 (BG1) viability, CellTiter-Fluor protease, 22 h, 0.1 nM estradiol agonist added; series mostly up to 92.4 µM; note: nearly all actives have a fitted effect of over 40% in size
Outline: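 In this screen, hormone-deprived VM7Luc4E2 cells were seeded at 4,000 per well, dosed with compound and 0.1 nM estradiol final, and incubated 22 hr at 37C and 5% CO2; fluorogenic live-cell protease signal reported viability.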

[5] = qHTS assay to identify small molecule antagonists of the androgen receptor (AR) signaling pathway using the MDA cell line in the presence of 0.5 nM R1881 - cell viability counter screen (AID 1259242); settings: MDA-kb2 viability, CellTiter-Fluor protease fluorescence, 16 h; series mostly up to 92.4 µM; note: nearly all actives have a fitted effect of over 45% in size
Outline: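 Cells seeded at 3,000/well and allowed 5 hr at 37C, 0% CO2 before compound transfer and R1881 (0.5 nM final) addition; 16 hr later, live-cell protease fluorescence indicated cytotoxicity.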

[6] = target: Androgen receptor (Homo sapiens) (UniProt P10275); assay: qHTS assay to identify small molecule antagonists of the androgen receptor (AR) signaling pathway using the MDA cell line in the presence of 0.5 nM R1881 (AID 1259243); settings: MDA-kb2 MMTV-luciferase, R1881 0.5 nM, 16 h; series mostly up to 92.4 µM; note: nearly all actives have a fitted effect of over 50% in size
Outline: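 Luminescence from an AR/GR-responsive MMTV-luciferase construct in MDA-kb2 breast carcinoma cells, read 30 min after ONE-Glo, following 16 hr co-treatment with compounds and 0.5 nM R1881.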

[7] = qHTS assay to identify small molecule HDAC inhibitors (AID 1259364); settings: HCT-116 HDAC-Glo I/II luminescence, 2 h; series mostly up to 92.4 µM;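 note: wild-type HCT-116 cells with endogenous class I/II HDAC activity; top concentration of the series differs between compounds; nearly all actives have a fitted effect of over 45% in size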
Outline: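 HCT-116 wt cells, 1,500/well, overnight attach. Compounds (DMSO) 2 h, 37 °C. HDAC-Glo I/II, 30 min RT. Luminescence.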

[8] = qHTS assay to identify small molecule HDAC inhibitors - cell viability counter screen (AID 1259365); settings: HCT-116 viability, CellTiter-Glo ATP luminescence, 2 h; series mostly up to 92.4 µM; note: nearly all actives have a fitted effect of over 50% in size
Outline: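 Measured quantity is CellTiter-Glo luminescence from wild-type HCT-116 cells after compound incubation of 2hr at 37C, 5% CO2; reagent developed 30min at room temperature.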

[9] = qHTS assay to identify small molecule agonists of the sonic hedgehog signaling (Shh) pathway - cell viability counter screen (AID 1259366); settings: NIH/3T3 Gli1-Luc viability, CellTiter-Fluor, 24 h; series mostly up to 92.4 µM; note: nearly all actives have a fitted effect of over 50% in size
Outline: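 In quantitative high-throughput format, 3T3 Gli1-Luc cells were exposed to compounds for 24hr and multiplexed for viability using CellTiter-Fluor, incubated 1hr at 37C before the fluorescence read.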

[10] = qHTS assay to identify small molecule antagonists of the sonic hedgehog signaling (Shh) pathway - cell viability counter screen (AID 1259367); settings: NIH/3T3 Gli1-Luc viability, CellTiter-Fluor, 24 h; series mostly up to 92.4 µM; note: nearly all actives have a fitted effect of over 55% in size
Outline: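 Conditioned medium drove Shh signaling in 3T3 Gli1-Luc cells exposed to compounds at 37C and 5% CO2. Viability was determined from CellTiter-Fluor fluorescence, with reagent incubated 1 hr after 23 hr of treatment.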

[11] = qHTS assay to identify small molecule agonists of the sonic hedgehog signaling (Shh) pathway (AID 1259368; calls by dose curve;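 note: NIH/3T3-derived 3T3Gli1-Luc cells carrying a stable Gli1-driven firefly luciferase reporter; nearly all actives have a fitted effect of over 15% in size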); settings: NIH/3T3 Gli1-Luc reporter, luciferase, 24 h, stronger effect = higher value; series mostly up to 92.4 µM
Outline: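 Following a 24 hr incubation with DMSO-dissolved compounds at 37 C, 5% CO2, Gli1-Luc NIH/3T3-derived cells received luciferase reagent for 30 min at room temperature prior to luminescence measurement.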

[12] = qHTS assay to identify small molecule antagonists of the sonic hedgehog signaling (Shh) pathway (AID 1259369; calls by dose curve; note: nearly all actives have a fitted effect of over 45% in size); settings: NIH/3T3 Gli1-Luc reporter, Shh antagonist, luminescence 24 h; series mostly up to 92.4 µM
Outline: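 Read-out is luminescence from a firefly luciferase gene controlled by the Gli1 response element, in 3T3Gli1-Luc cells pre-incubated 4hr then exposed to compounds and conditioned medium for 24hr.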

[13] = target: Estrogen receptor beta (Homo sapiens) (UniProt Q92731); assay: qHTS assay to identify small molecule agonists of the estrogen receptor beta (ER-beta) signaling pathway (AID 1259377; active = well fitted activation curve with a large enough effect in the signal ratio in the repeat runs, not every such curve was filed as active; the % refers to the signal ratio); settings: ER-beta-UAS-bla HEK293T, beta-lactamase FRET ratio, 16 h; series mostly up to 92.4 µM
Outline: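 Reporter cells (HEK293T, ER-beta-UAS-bla) receive compounds or DMSO after a 6 hr pre-incubation. They then incubate 16 hr at 37C/5% CO2, and fluorescence from LiveBLAzer B/G substrate is measured after 2 hours at room temperature.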

[14] = target: Estrogen receptor beta (Homo sapiens) (UniProt Q92731); assay: qHTS assay to identify small molecule antagonists of the estrogen receptor beta (ER-beta) signaling pathway (AID 1259378; active = well fitted inhibition curve with a large enough effect in the signal ratio in the repeat runs, not every such curve was filed as active; the % refers to the signal ratio); settings: ER-beta-UAS-bla HEK293T, beta-lactamase FRET ratio, 16 h; series mostly up to 92.4 µM
Outline: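 ER-beta-UAS-bla HEK293T (GripTite) cells in 2% charcoal-stripped FBS medium were preincubated 6 hr at 37C, dosed with compound, then stimulated with 1 nM E2 (final) for 16 hr; beta-lactamase reporter read by B/G FRET fluorescence after 2 hr substrate loading.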

[15] = qHTS assay to identify small molecule agonists of the androgen receptor (AR) signaling pathway in the presence of an antagonist - cell viability counter screen (AID 1259379); settings: MDA-kb2 viability, CellTiter-Fluor, 16 h; series mostly up to 92.4 µM;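 note: MDA-kb2 human breast cancer cells carrying an MMTV luciferase reporter; nearly all actives have a fitted effect of over 25% in size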
Outline: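 Each compound was tested at 15 concentrations on MDA-kb2 cells in the presence of 3.0uM nilutamide. Viability was measured by CellTiter-Fluor fluorescence after a 16 hr incubation at 37C in a CO2-free atmosphere.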

[16] = qHTS assay to identify small molecule agonists of the estrogen receptor beta (ER-beta) signaling pathway - cell viability counter screen (AID 1259380); settings: ER-beta-bla HEK293T viability, CellTiter-Glo luminescence, 16 h; series mostly up to 92.4 µM; note: nearly all actives have a fitted effect of over 30% in size
Outline: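 Compounds dissolved in DMSO were pin-transferred onto ER-beta-UAS-bla HEK293T cells that had settled 6 hr, and exposure ran 16 hr at 37C. Following the reporter read, CellTiter-Glo luminescence after 30 min at room temperature indicated cytotoxicity.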

[17] = target: Androgen receptor (Homo sapiens) (UniProt P10275); assay: qHTS assay to identify small molecule agonists of the androgen receptor (AR) signaling pathway in the presence of an antagonist (AID 1259381; calls by dose curve; note: nearly all actives have a fitted effect of over 15% in size); settings: MDA-kb2 MMTV-luciferase, AR agonist + nilutamide, 16 h; series mostly up to 92.4 µM
Outline: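 Plated MDA-kb2 cells (3,000/well) were pre-incubated 5hr, given nilutamide (3.0uM final) or buffer, then dosed with compounds in DMSO at 15 concentrations. Luciferase activity was quantified by luminescence after 16hr at 37C.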

[18] = qHTS assay to identify small molecule antagonists of the estrogen receptor beta (ER-beta) signaling pathway - cell viability counter screen (AID 1259382); settings: ER-beta-UAS-bla HEK293T viability, CellTiter-Glo luminescence, 16 h; series mostly up to 92.4 µM; note: nearly all actives have a fitted effect of over 55% in size
Outline: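 CellTiter-Glo ATP luminescence measured after the LiveBLAzer read in the same wells; ER-beta-UAS-bla HEK293T cells, 16 hr compound treatment with 1nM 17-beta-estradiol agonist at 37C, 5% CO2.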

[19] = target: Estrogen receptor (Homo sapiens) (UniProt P03372); assay: qHTS assay to identify small molecule antagonists of the estrogen receptor alpha (ER-alpha) signaling pathway using the BG1 cell line in the presence of 0.1 nM 17-beta-estradiol (AID 1259244); settings: VM7Luc4E2 (BG1) ERE-luciferase, antagonist mode, 0.1 nM E2, 22 h; series mostly up to 92.4 µM; note: nearly all actives have a fitted effect of over 50% in size
Outline: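 Luciferase signal from VM7Luc4E2 ERE-reporter cells, co-dosed with test compound and 0.1 nM final 17beta-estradiol for 22 h, read with ONE-Glo.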

[20] = qHTS assay to identify small molecule phospholipidosis (PLD) inducers (AID 1259344; active = well fitted curve in the direction sought with a large enough effect; an effect the other way counts as inactive or inconclusive); settings: HepG2 phospholipidosis, LipidTOX Red imaging, 24 h; series mostly up to 38.3 µM
Outline: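 After 4 h attachment on collagen I, HepG2 cells were dosed with compound alongside LipidTOX Red, kept 24 h at 37 C, fixed, and imaged for lamellar phospholipid pits.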
% is set by controls: 0 for no effect and ±100 for the full control effect.

Sequence of Estrogen receptor (Homo sapiens) (P03372 whole entry, looked up): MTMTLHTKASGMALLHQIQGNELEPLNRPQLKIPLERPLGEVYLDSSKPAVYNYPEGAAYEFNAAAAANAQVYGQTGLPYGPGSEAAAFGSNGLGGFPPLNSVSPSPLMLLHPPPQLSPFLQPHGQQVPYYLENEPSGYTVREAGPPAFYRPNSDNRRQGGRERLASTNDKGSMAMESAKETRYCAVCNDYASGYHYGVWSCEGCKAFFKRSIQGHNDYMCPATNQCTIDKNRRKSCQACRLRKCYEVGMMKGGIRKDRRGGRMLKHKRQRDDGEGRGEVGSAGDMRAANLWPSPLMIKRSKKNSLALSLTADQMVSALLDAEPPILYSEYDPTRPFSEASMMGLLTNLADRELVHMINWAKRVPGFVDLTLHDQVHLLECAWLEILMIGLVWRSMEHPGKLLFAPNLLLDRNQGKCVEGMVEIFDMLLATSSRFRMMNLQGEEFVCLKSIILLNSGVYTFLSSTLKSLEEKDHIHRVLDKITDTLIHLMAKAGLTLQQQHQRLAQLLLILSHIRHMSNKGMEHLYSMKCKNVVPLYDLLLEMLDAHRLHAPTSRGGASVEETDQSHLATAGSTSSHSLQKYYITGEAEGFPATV
Sequence of Androgen receptor (Homo sapiens) (P10275 whole entry, looked up): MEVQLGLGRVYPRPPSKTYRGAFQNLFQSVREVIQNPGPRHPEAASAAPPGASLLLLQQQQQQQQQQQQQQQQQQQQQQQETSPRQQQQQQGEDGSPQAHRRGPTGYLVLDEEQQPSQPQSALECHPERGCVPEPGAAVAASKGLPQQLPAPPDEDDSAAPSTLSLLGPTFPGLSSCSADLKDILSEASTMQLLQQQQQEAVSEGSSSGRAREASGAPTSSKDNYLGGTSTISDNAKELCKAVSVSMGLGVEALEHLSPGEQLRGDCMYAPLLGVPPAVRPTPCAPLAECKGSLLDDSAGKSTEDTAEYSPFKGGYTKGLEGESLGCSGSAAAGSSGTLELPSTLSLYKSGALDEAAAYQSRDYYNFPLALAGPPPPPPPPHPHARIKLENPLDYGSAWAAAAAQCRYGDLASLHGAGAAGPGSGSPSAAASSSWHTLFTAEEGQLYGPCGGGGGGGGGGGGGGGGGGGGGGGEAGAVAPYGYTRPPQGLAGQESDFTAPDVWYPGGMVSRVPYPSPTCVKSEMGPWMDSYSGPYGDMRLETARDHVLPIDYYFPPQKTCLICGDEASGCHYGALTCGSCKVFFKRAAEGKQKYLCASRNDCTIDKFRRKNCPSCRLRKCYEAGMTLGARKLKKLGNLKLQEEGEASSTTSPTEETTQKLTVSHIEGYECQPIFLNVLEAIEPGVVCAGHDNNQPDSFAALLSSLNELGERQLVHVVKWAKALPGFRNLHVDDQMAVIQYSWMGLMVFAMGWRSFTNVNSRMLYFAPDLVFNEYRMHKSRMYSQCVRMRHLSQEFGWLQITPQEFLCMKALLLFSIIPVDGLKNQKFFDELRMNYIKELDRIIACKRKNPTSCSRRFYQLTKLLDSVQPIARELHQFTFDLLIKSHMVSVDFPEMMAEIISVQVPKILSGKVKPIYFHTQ
Sequence of Estrogen receptor beta (Homo sapiens) (Q92731 whole entry, looked up): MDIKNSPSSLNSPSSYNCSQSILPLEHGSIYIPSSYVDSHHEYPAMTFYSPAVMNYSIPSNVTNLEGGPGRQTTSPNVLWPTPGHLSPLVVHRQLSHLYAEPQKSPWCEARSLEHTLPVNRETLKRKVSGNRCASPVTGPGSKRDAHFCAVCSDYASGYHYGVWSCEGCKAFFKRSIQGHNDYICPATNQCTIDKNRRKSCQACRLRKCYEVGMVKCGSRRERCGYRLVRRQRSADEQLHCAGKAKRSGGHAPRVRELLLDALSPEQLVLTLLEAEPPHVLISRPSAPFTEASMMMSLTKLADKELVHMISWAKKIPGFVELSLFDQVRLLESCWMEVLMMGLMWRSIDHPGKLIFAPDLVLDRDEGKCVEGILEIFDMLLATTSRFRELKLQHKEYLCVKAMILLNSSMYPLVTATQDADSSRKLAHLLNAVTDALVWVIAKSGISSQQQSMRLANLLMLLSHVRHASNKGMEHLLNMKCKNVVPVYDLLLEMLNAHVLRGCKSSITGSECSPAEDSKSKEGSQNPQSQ

CC(=O)c1cc(C)oc1C
inactive: Potency [1] | Potency [2] | Potency [3] | outcome [4] | outcome [5] | Potency [6] | Potency [7] | outcome [8] | outcome [9] | outcome [10] | outcome [11] | Potency [12] | Potency [13] | Potency [14] | outcome [15] | outcome [16] | outcome [17] | outcome [18]

COc1cc2c(cc1OC)C(=O)C(CC1CCN(Cc3ccccc3)CC1)C2 (stereo unspecified)
inactive: Potency [1] | Potency [2] | Potency [3] | outcome [4] | outcome [5] | Potency [6] | outcome [19] | outcome [20] | Potency [7] | outcome [8] | outcome [9] | outcome [11] | Potency [13] | outcome [15] | outcome [16] | outcome [17] | outcome [18]

CC1CCc2c(N3CCC(O)CC3)c(F)cc3c(=O)c(C(=O)O)cn1c23 (stereo unspecified)
inactive: Potency [1] | Potency [2] | Potency [3] | outcome [4] | outcome [5] | outcome [19] | outcome [20] | Potency [7] | outcome [9] | outcome [10] | outcome [11] | Potency [12] | outcome [15] | outcome [18]

O=C(CN1CCNCC1)NC1CCCCC1
inactive: Potency [1] | Potency [2] | Potency [3] | outcome [4] | outcome [5] | outcome [19] | outcome [20] | Potency [7] | outcome [8] | outcome [9] | outcome [11] | Potency [12] | outcome [15] | outcome [16] | outcome [18]

C#CCN[C@@H]1CCc2ccccc21
inactive: Potency [1] | Potency [2] | Potency [3] | outcome [4] | outcome [5] | Potency [6] | outcome [19] | outcome [20] | Potency [7] | outcome [9] | outcome [10] | outcome [11] | Potency [12] | Potency [13] | Potency [14] | outcome [16] | outcome [17] | outcome [18]

O=C(O)CSCC(=O)NC1CCSC1=O (stereo unspecified)
inactive: Potency [1] | Potency [2] | Potency [3] | outcome [4] | outcome [5] | Potency [6] | PLD induction [20] 5.58% [at 7.66 µM] | Potency [7] | outcome [8] | outcome [9] | outcome [11] | Potency [12] | Potency [13] | Potency [14] | outcome [15] | outcome [16] | outcome [17] | outcome [18]

CN(C)CCCCl
inactive: Potency [1] | Potency [2] | Potency [3] | outcome [4] | outcome [5] | outcome [19] | Potency [7] | outcome [8] | outcome [9] | outcome [10] | outcome [11] | Potency [12] | outcome [15] | outcome [16] | outcome [18]

CCN(CC)CCN
inactive: Potency [1] | Potency [2] | Potency [3] | outcome [4] | outcome [5] | outcome [19] | Potency [7] | outcome [8] | outcome [9] | outcome [10] | outcome [11] | Potency [12] | Potency [13] | Potency [14] | outcome [15] | outcome [18]
